Data on 90 molecules can be found in PubChem BioAssay AID720504 (National Center for Advancing Translational Sciences (NCATS), 2013).

Structures are written as SMILES. In all, about 360,000 compounds went through this assay and about 10,000 (2.8%) were called active. Not shown: some 4% with an inconclusive outcome. This excerpt belongs to a sample that is enriched for actives. Unmarked numbers belong to inactive results. The call rests on the fitted dose curve; in most records, active means well fitted inhibition curve with a large enough effect; inconclusive means small, poorly fitted or top-dose-only effect; inactive means flat fitted curve, though single readings scatter.
On the % scale 0 is the no-effect control and ±100 the full control effect; potency means the concentration at half of the fitted maximal effect.

Sequence of Serine/threonine-protein kinase PLK1 (Homo sapiens) (P53350 whole entry, looked up, the tested form may be a part): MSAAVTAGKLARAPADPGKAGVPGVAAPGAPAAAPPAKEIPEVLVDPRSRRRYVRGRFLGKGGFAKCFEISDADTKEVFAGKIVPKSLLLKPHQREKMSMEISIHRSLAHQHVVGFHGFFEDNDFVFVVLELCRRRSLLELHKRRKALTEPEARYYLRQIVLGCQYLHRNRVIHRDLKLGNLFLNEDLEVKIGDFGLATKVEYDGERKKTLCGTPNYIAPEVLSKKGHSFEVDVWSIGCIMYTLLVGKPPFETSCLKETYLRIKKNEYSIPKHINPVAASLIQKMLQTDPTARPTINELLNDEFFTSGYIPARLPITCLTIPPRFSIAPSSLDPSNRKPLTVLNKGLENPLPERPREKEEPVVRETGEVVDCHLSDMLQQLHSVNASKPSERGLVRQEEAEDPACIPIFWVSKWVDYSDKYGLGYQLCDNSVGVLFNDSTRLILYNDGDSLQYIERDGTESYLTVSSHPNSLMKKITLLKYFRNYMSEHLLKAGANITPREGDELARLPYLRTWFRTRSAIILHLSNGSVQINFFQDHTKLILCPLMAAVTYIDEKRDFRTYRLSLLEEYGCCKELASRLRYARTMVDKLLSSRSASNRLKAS

This assay concerns the target Serine/threonine-protein kinase PLK1 (Homo sapiens) (UniProt P53350). Put plainly: qHTS for Inhibitors of PLK1-PDB (polo-like kinase 1 - polo-box domain): Primary Screen. Further: nearly all actives have a fitted effect of over 65% in size. On max response, negative = inhibition: series mostly up to about 57 µM. Particulars: Plk1 PBD binding of FITC phosphopeptide, fluorescence polarization. A general note: Quantitative high-throughput screening tests each substance at several concentrations.
With `CC(C)(O)C#Cc1ccc(CNC[C@H]2O[C@@H](n3cnc4c(=O)[nH]c(N)nc43)[C@H](O)[C@@H]2O)s1`, the max response, negative = inhibition is 0.0305%.
The same measure, in the same setting: for `Cc1ccc(NC(=O)CCNS(=O)(=O)c2ccc3c(c2)oc(=O)n3C)cc1C` the value was 0.556%.
As for `CCOC(=O)C1(CCOC)CCN(Cc2ccc(C(=O)OC)cc2)CC1`, the max response, negative = inhibition was -4.26%.
For the molecule `Cc1ccc(C(=O)N2CCCC2)c(F)c1F`, the Potency is 21.2 µM (active).
Take `COc1cc(C)c(S(=O)(=O)N2CCOCC2)c(C)c1C`: the max response, negative = inhibition is -14.4%.
`Cc1cc(C)c2c(=O)n3c(nc2c1)C(CC(C)C)NC(=O)c1cc2ccccc2cc1-3` (stereo not given): the max response, negative = inhibition is 1.09%.
With `O=C(Nc1cccc([N+](=O)[O-])c1)Nn1cnnc1`, the max response, negative = inhibition was -2.87%.
Consider `CCS(=O)(=O)C1=NSC2=NC(=O)/C(=C\c3ccc(OS(=O)(=O)c4ccccc4)cc3)C(=N)N21`, for which the Potency was 29.9 µM (active).
`O=C1CCC(=O)N1CCC(=O)N(C(=O)NC1CCCCC1)C1CCCCC1`: the max response, negative = inhibition was -3.92%.
In the case of `Cc1cccc(C)c1NC(=O)C(c1cccc(F)c1)N1CCN(C)CC1` (stereo not given), the max response, negative = inhibition was -7.61%.
For `O=C1/C(=C/c2ccc(F)cc2)SC(=S)N1CCCC(=O)N1CCCCC1CCO` (stereo not given), the max response, negative = inhibition is -15.9%.
`COC(=O)c1cn(C(=O)c2ccc(Cl)cc2)c2ccccc12`: the max response, negative = inhibition was -5.55%.
As for `CSc1sc(C(=O)NC(=O)NCc2cccnc2)c(C)c1-c1ccon1`, the max response, negative = inhibition is -0.192%.
Same read-out and setting: for `CCN(Cc1ccncc1)C(=S)Nc1ccccc1C` the value was -0.726%.
Regarding `COc1ccc(C(=O)NC(=O)CSc2nnc(-c3ccco3)n2-c2ccccc2)cc1`, the max response, negative = inhibition is -12.5%.
Turning to `O=C(NCCCCCCCCCNC(=O)C(F)(F)F)C(F)(F)F`, the max response, negative = inhibition was -1.31%.
`O=c1[nH]n2c(-c3ccccc3)nc(O)c2c2ccccc12`: the max response, negative = inhibition is -5.86%.
For the molecule `CCOC(=O)c1c(NC(=O)CSc2cn(CC)c3ccccc23)sc2c1CCC2`, the max response, negative = inhibition is -5.08%.
Regarding `CN1CCN(c2nc3c(c(=O)[nH]c(=O)n3C)n2Cc2cccc3ccccc23)CC1`, the max response, negative = inhibition is -17.6%.
`CCCOc1ccc(F)cc1-c1cc(C(=O)Nc2ccc(F)cc2)[nH]n1`: the max response, negative = inhibition is 6.37%.
Turning to `CC1(C(=O)NS(=O)(=O)c2ccccc2)CCN1C(=O)c1ccccc1` (stereo not given), the max response, negative = inhibition was -4.3%.
Regarding `CCCS(=O)(=O)NC(=O)C1(C)CCN(C(=O)c2sccc2C)C1` (stereo not given), the max response, negative = inhibition was -7.96%.
Consider `N#Cc1c(-c2ccccc2)nc(SCc2ccc([N+](=O)[O-])cc2)[nH]c1=O`, for which the Potency was 26.7 µM (active).
For the molecule `CCN1CCN(C(c2cccnc2)c2cc(Cl)c3cccnc3c2O)CC1` (stereo not given), the Potency is 10.6 µM (active).
Turning to `CC1(C(=O)NS(=O)(=O)c2ccc3ccccc3c2)CCN1C(=O)C1(c2ccc(Cl)cc2)CCC1` (stereo not given), the Potency was 42.3 µM (active).
`CC(=O)Nc1cccc(-c2cc(NC=O)c3ncc(-c4ccc(F)c(Cl)c4)n3c2)c1`: the max response, negative = inhibition was -21.6%.
Still for that read-out and setting: the figure for `CC(C)C1C(=O)N(Cc2cn(CCC3OCCO3)nn2)CCS(=O)(=O)N1Cc1ccc(-c2ccccc2C(F)(F)F)cc1` (stereo not given) is 0.333%.
For the molecule `CN(CCc1ccccn1)C(=O)c1ccc(OC2CCN(Cc3ccccn3)CC2)cc1`, the max response, negative = inhibition was 5.54%.
For `COC(=O)c1ccccc1N=Nc1c(C)[nH][nH]c1=O`, the Potency is 23.8 µM (active).
On to `COc1cc(-c2nnc(NC(=O)CS(=O)(=O)c3ccc(Cl)cc3)o2)cc(OC)c1OC`, for which the max response, negative = inhibition is -18.2%.
Regarding `CC(C)(C)Cc1c(C2CCCCC2)nc2ccc(Br)cn12`, the max response, negative = inhibition is 3.52%.
In the case of `Cc1cc(NC(=O)Nc2ccccc2[N+](=O)[O-])no1`, the Potency was 10.6 µM (active).
Consider `N#Cc1c(-c2ccccc2)cc(-c2ccccc2)nc1SCC(=O)O`, for which the Potency was 21.2 µM (active).
For the molecule `C/C(Cn1nnc2ccccc21)=N\OC(=O)c1cc(F)c(F)cc1Cl`, the max response, negative = inhibition was -15%.
As for `O=c1cnnc(Nc2ccccc2)[nH]1`, the max response, negative = inhibition was -9.72%.
Turning to `CCc1nc2ccc(C(=O)NCc3ccc(OC)cc3)cn2c1N(CC)Cc1cccc(Br)c1`, the max response, negative = inhibition is -13.2%.
For the molecule `COc1ccc(OC)c(C(O)c2ncc(-c3cccc(C(F)(F)F)c3)[nH]2)c1` (stereo not given), the max response, negative = inhibition was 6.6%.
`CC(C)(C)c1cc(CN2CCN(CCC#N)CC2)cc(C(C)(C)C)c1O`: the Potency was 8.44 µM (active).
Regarding `O=C(CCN1CCN(C/C=C/c2ccccc2)CC1)Nc1ccccc1Cl`, the max response, negative = inhibition is -3.16%.
With `COc1cccc2cc(-c3cc(=O)oc4cc(C)c(O)cc34)oc12`, the max response, negative = inhibition is -14.5%.
Still for that read-out and setting: the figure for `CCOc1ccccc1NC(=O)c1cc(S(=O)(=O)N2CCC3(CC2)OCCO3)ccc1F` is -1.47%.
The same measure, in the same setting: for `C[C@H]1NS(=O)(=O)c2cc(Cl)ccc2O[C@@H]1c1ccccc1` the value was -5.69%.
Same read-out and setting: the figure for `CCCCN1C(=O)C(CC(=O)NCc2cccs2)CC(C(=O)N2CCOCC2)=C1C` (stereo not given) is 5.78%; for `CCCCCC(=O)N1C[C@H](O)[C@@H](n2cc(COC(=O)c3ccccc3)nn2)C[C@@H]1c1ccc(C)cc1` it is -4.42%.
Regarding `CC1CCN(c2nc3c(c(=O)[nH]c(=O)n3C)n2CCCc2ccccc2)CC1`, the max response, negative = inhibition was -10.5%.
Consider `COC(=O)[C@]12CCCCC=C1N(Cc1ccc(Cl)cc1Cl)C(=O)[C@H](CC(=O)NCc1cccc3ccccc13)C2`, for which the max response, negative = inhibition was -11%.
On the same count and under the same terms, the figure for `O=C(C[C@H]1C[C@@H]2c3cc(NC(=O)C4CCC4)ccc3O[C@@H]2[C@H](CO)O1)NC1CCCCC1` is -5.12%; for `CC1(C(=O)Nc2ccc3c(c2)OCCO3)CN(S(C)(=O)=O)CC(=O)N1Cc1cccc(F)c1` (stereo not given) it is -14.7%.
Take `Cc1cccc(C(=O)OCC(=O)Nc2sccc2C(N)=O)c1C`: the max response, negative = inhibition was 4.89%.
Same read-out and setting: for `CN(Cc1ccccc1)C(=O)[C@@H]1CCCN1C(=O)[C@@H]1CCCN1C(=O)c1c(F)cccc1F` the value was -9.51%.
For `CCOC(=O)[C@H]1Nc2ccc(Cl)cc2[C@@H]2[C@H]1C1CC(c3ccccc31)N2C(=O)OCc1ccccc1` (stereo not given in full), the max response, negative = inhibition is -10.8%.
Regarding `CC(=O)NS(=O)(=O)c1ccc(NC(=S)NC(=O)C(C)(C)C)cc1`, the max response, negative = inhibition was -8.92%.
`O=C(NCCS(=O)(=O)N1CCN(c2ccccc2)CC1)c1cc(=O)c2ccccc2o1`: the max response, negative = inhibition was -10.4%.
With `Cc1nccn1-c1ccc(NC(=O)[C@H]2O[C@@H](n3cnc4c(N)ncnc43)[C@H](O)[C@@H]2O)cc1`, the max response, negative = inhibition was -3.34%.
The same measure, in the same setting: the figure for `N#CCCN1CCN(S(=O)(=O)c2ccc(S(=O)(=O)N3CCCC3)cc2)CC1` is -6.31%; for `COC(=O)c1ccc2nc(-c3ccc(Cl)cc3)c(Cc3cccc(F)c3)n2c1` it is 1.38%.
Consider `COc1ccc(-c2cc(C(=O)N3CCN(Cc4ccc5c(c4)OCO5)CC3)on2)cc1OC`, for which the Potency is 5.97 µM (active).
For the molecule `COc1ccc(/C=N/N=C2/C(=O)Nc3ccccc32)cc1O`, the Potency is 23.8 µM (active).
Consider `Cc1ccc(-c2nc3c(Cl)cc(C(F)(F)F)cn3c2Cc2cccc(Cl)c2)cc1`, for which the max response, negative = inhibition was 4.46%.
Still for that read-out and setting: the figure for `O=C(Oc1ccccc1Cl)c1ccc(N2CCOCC2)c([N+](=O)[O-])c1` is -14.3%.
Still for that read-out and setting: for `CN(C)CCCn1c(=O)n(Cc2ccccc2)c(=O)c2c3c(sc21)CCCCC3` the value was -1.79%; for `CCc1nc2ccc(C(=O)NC3CCN(Cc4ccccc4)CC3)cn2c1N(C)CCN1CCOCC1`, -5.14%; for `CC1(C(=O)Nc2cccc3cccnc23)CCN1C(=O)CCC1CCCC1` (stereo not given), 0.774%.
In the case of `CCn1c(C(C)NC(=O)c2ccc(C)cc2)n[nH]c1=S` (stereo not given), the max response, negative = inhibition is -15.1%.
Consider `Nc1nnc(SCC(=O)Nc2ccc3nc(SCC(=O)Nc4ccccc4)sc3c2)s1`, for which the max response, negative = inhibition is 2.76%.
`c1ccc(-c2cc(N3CCCCC3)c3ccccc3n2)cc1`: the max response, negative = inhibition was -13.3%.
`CC(C)CCNC(=O)c1[nH]c(C(F)(F)F)nc1-c1ccccc1`: the max response, negative = inhibition was -2.14%.
For `COc1cc(/C=C/C(=O)OCC(=O)N2CCOCC2)ccc1OCC#N`, the Potency was 26.7 µM (active).
For the molecule `CC(=O)Nc1ccc(S(=O)(=O)NCCc2ccccc2)cc1`, the max response, negative = inhibition was 0.463%.
In the case of `CC(C)(C(=O)N1CCC1(C)C(=O)NS(=O)(=O)c1ccc(Br)cc1)c1ccccc1` (stereo not given), the max response, negative = inhibition was -7.26%.
Consider `CC1(Oc2ccccc2-c2ccno2)CCN(Cc2ccc(-c3ccccc3)o2)C1` (stereo not given), for which the max response, negative = inhibition was -2.77%.
On to `COc1cc(=O)[nH]c(=O)n1C(=O)Cc1ccccc1`, for which the Potency is 2.99 µM (active).
Consider `COc1ccc(N2CCN(C(=S)Nc3ccc(S(N)(=O)=O)cc3)CC2)cc1`, for which the Potency is 13.4 µM (active).
With `Cc1ccoc1C(=O)Nc1cccc(Oc2ccccc2)c1`, the Potency is 29.9 µM (active).
For `O=C(C=CC(=O)Nc1ccc(F)cc1F)Nc1ccc(F)cc1F`, the max response, negative = inhibition was 0.443%.
`CSCCC(NC(=O)COc1ccccc1)C(=O)N1CCN(c2cccc(C(F)(F)F)c2)CC1` (stereo not given): the max response, negative = inhibition is 10.8%.
As to `O=C(/C=C/c1ccccc1Cl)Nc1ccc(S(=O)(=O)Nc2ncccn2)cc1`, the max response, negative = inhibition is -7.83%.
Same read-out and setting: the figure for `CC(C)NC(=O)Nc1ccc2c(c1)C(=O)N([C@H](C)CO)C[C@H](C)[C@@H](CN(C)Cc1ccc(C(F)(F)F)cc1)OCCCC[C@@H](C)O2` is -16.7%; for `O=C(c1ccc(C(F)(F)F)cc1)N1CCC(=O)N([C@H](COCc2ccccc2)Cc2ccccc2)CC1` it is -8.35%.
Regarding `CC(C)c1cc(C(=O)N(C)C2CCCN(Cc3ccccc3F)C2)n(C)n1` (stereo not given), the max response, negative = inhibition is -5.2%.
As to `COc1ccc(N2CCN(C(=O)C3CCN(C(=O)c4ccccc4Cl)CC3)CC2)cc1`, the max response, negative = inhibition is 1.62%.
Take `Cc1ccc(C(=O)Nc2c(-c3ccccc3)[nH][nH]c2=O)cc1`: the Potency was 23.8 µM (active).
For `CNc1ccc(SC#N)cc1`, the Potency is 23.8 µM (active).
Take `CCc1cc(=O)oc2c(C)c(OCC(=O)NCCN3CCOCC3)ccc12`: the Potency is 21.2 µM (active).
With `CCn1c(SCC(=O)Nc2ccc(S(=O)(=O)Nc3onc(C)c3C)cc2)nnc1-c1ccccc1`, the max response, negative = inhibition was 3.27%.
Take `CCNC(=O)c1cnn(-c2ccccc2)c1-c1ccccc1`: the max response, negative = inhibition was -11.7%.
Regarding `COCC1CCCCN1C(=O)c1cc(COc2ccc(C)c(C)c2)on1` (stereo not given), the max response, negative = inhibition was 3.28%.
Same read-out and setting: the figure for `O=C(c1ccc(Cl)c(S(=O)(=O)N2CCCCC2)c1)N1CCCCCC1` is -9.42%; for `CC(=O)c1sc(N/N=C/c2ccc(C(C)C)cc2)nc1C` it is 11.6%.
With `CCOC(=O)c1sc(=S)n2c1[nH]c(=O)c1ccc(C(=O)OC)cc12`, the Potency was 6.7 µM (active).
